Experimental data reported in PubChem BioAssay AID1445 (SRMLSC, 2008).
Hit rate of the full screen: of about 220,000 compounds, about 910 (0.41%) were called active. This is one part of a sample in which actives are shown more often than they occur. Entries with a potency or affinity are not part of this list. A number with no mark means an inactive call.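 The calls were made as follows: active = primary inhibition above the hit cutoff, then over 50% inhibition at one or more dose response concentrations (cut at about 23% in these data, passing the limit was not always enough); inconclusive = conflicting primary data, or primary hits not chosen for dose response; inactive = low primary inhibition, or under 50% at every dose.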

Molecular target: Aminopeptidase N (Plasmodium falciparum (isolate 3D7)) (UniProt O96935)
Assay: P. falciparum M1AAP inhibitors, biochemical, fluorogenic H-Leu-NHMec substrate, 1536-well (AID 1445);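 also: plate controls were DMSO full reaction for no effect and no enzyme background for full effect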
Details: recombinant M1AAP, H-Leu-NHMec fluorogenic kinetic assay; at 30 µM, hits give high values unless noted

Aminopeptidase N (Plasmodium falciparum (isolate 3D7)), sequence (O96935 whole entry, looked up): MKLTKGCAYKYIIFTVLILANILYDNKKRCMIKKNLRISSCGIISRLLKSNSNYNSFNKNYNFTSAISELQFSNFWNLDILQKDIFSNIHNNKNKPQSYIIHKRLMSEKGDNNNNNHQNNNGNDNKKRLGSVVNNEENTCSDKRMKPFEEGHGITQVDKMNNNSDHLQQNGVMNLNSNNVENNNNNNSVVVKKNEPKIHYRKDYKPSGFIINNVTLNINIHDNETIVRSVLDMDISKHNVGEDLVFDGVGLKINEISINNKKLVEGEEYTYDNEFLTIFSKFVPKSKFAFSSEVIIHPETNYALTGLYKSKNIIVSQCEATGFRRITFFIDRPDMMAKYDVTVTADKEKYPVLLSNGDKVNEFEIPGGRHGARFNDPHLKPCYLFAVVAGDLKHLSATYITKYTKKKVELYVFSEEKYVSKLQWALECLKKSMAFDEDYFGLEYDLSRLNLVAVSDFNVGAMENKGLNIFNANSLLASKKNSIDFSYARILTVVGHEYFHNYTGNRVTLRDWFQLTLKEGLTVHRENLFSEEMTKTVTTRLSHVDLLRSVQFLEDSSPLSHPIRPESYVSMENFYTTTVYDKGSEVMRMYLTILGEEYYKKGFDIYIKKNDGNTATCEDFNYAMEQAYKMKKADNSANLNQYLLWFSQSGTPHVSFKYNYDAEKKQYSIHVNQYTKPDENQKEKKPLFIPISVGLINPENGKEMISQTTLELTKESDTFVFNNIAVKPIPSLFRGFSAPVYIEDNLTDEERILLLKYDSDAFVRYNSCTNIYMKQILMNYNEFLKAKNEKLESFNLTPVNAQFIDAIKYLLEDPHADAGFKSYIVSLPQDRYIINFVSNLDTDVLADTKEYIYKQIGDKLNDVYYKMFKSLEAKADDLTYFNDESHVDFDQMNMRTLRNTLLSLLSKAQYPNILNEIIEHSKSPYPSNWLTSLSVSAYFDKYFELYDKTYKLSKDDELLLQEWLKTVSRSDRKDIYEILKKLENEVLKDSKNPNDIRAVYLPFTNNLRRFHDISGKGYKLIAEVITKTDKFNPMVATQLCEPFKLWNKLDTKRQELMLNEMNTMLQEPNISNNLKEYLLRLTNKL

Row | Structure (SMILES) | inhibition
1 | CCCN1C(=O)/C(=C/c2c(NCCCOCC)nc3c(C)cccn3c2=O)SC1=S | -3.51%
2 | CCCCc1cc(=O)oc2cc(OCc3nn[nH]n3)c(Cl)cc12 | 6.21%
3 | O=C(NCc1cccs1)c1nn2cccnc2c1Cl | 12.7%
4 | O=C(Cn1nnc2ccccc2c1=O)NCC1CCC(C(=O)O)CC1 (stereo unspecified) | 0.69%
5 | CCC1CCCCN1CCCNC(=O)CC1Oc2ccccc2NC1=O (stereo unspecified) | 7.18%
6 | Cc1c(NC(=O)C(C)OC(=O)/C=C/c2ccccc2)c(=O)n(-c2ccccc2)n1C (stereo unspecified) | -2.48%
7 | COc1ccc(NC(=O)C23CC4CC(C2)CC(c2ccccc2)(C4)C3)c(OC)c1 | -2.32%
8 | Cc1ccccc1C(=O)OCc1nnc(-c2ccc(Cl)cc2)o1 | 1.13%
9 | CCC(O)(CC)C(=O)N/N=C/c1cc(Br)cc(Br)c1O | 30.1%
10 | CC(=O)c1ccc(N2CCN(C(=S)NCCCN(C)C)CC2)cc1 | 6.58%
11 | COc1ccc(-n2c(SCC(=O)NCc3ccco3)nnc2-c2c[nH]c3ccccc23)cc1 | 3.42%
12 | CCOC(=O)c1c(C)nc2ccc(Cl)cc2c1-c1ccccc1 | 5.75%
13 | COc1cc(OC)c(NC(C)C(=O)N2CCCC2)cc1Cl (stereo unspecified) | 11.4%
14 | Cc1c(N=Cc2ccncc2)c(=O)n(-c2ccccc2)n1C | 1.24%
15 | CCOC(=O)C(Cc1c[nH]c2ccccc12)NC(=O)c1ccco1 (stereo unspecified) | -3.49%
16 | COc1ccccc1C(=O)NNC(=O)c1ccc(Cl)cc1 | -4.03%
17 | Cc1cccc(C)c1-n1cccc1/C=C1\SC(=S)N(c2cccc(C(=O)O)c2)C1=O | 6.85%
18 | Cc1cc(SCC(=O)N/N=C/c2ccc(O)c(O)c2O)c(C)cc1Br | 39%
19 | CC(=O)Nc1ccc(OCC(O)Cn2c(CO)nc3ccccc32)cc1 (stereo unspecified) | 6.49%
20 | CC(C)c1ccc(S(=O)(=O)N2CCN(C(=O)c3ccco3)CC2)cc1 | 0.71%
21 | C=CCN(C(=O)Cn1c(C(=O)OC)cc2oc(C)cc21)c1ccccc1 | 0.64%
22 | COc1ccc(S(=O)(=O)N2CCC(C(=O)NCc3cccs3)CC2)cc1 | 6.28%
23 | Cc1oc(C)c2c(=O)ccc3c(c12)OC(N)=C(C#N)C3c1ccccc1 (stereo unspecified) | 12.5%
24 | Cc1c(CCC(=O)O)c(=O)oc2cc(O)ccc12 | 18.6%

Row | Structure (SMILES) | inhibition
25 | C=CCOC(=O)c1[nH]c2c(c1C)C(=O)CC(c1ccco1)C2 (stereo unspecified) | 9.27%
26 | CCC1=NN2C(=N)/C(=C\c3cccn3-c3ccc(Br)cc3)C(=O)N=C2S1 | 4.13%
27 | O=C(O)c1ccc(N2C(=O)c3[nH]nc(-c4ccccc4)c3C2c2ccccc2)cc1 (stereo unspecified) | 2.78%
28 | CCCOC(=O)c1ccc(Oc2c(-c3ccc(OCC)cc3O)n[nH]c2C)cc1 | -5.24%
29 | O=C(c1ccc(F)cc1)N(NC(=O)C(O)(c1ccccc1)c1ccccc1)c1ccccc1 | 0.71%
30 | Cc1ccc(NC(=O)N2CCC(C(=O)NCc3ccccc3)CC2)cc1 | 26.3% (active)
31 | COCCCn1c(=N)c(C(=O)NCc2ccc3c(c2)OCO3)cc2c(=O)n3ccccc3nc21 | 4.69%
32 | CCOC(=O)NC(=O)/C(C=Nc1ccc(Cl)cc1)=C(\C)O | 10.5%
33 | COc1ccc(-c2csc(/C(C#N)=C\c3ccc(O)c([N+](=O)[O-])c3)n2)cc1OC | 3.12%
34 | CCC(C)NC(=O)CSc1nc2ccsc2c(=O)n1NC(=O)c1ccccc1 (stereo unspecified) | 15.2%
35 | CC(C)Oc1ccc(NC(N)=O)cc1 | 4.7%
36 | COc1ccc(OC)c2c1sc(=NC(=O)C1CC1)n2C | 2.25%
37 | O=C(NCc1ccccn1)C1C2C=CC(C2)C1C(=O)Nc1ccc(F)cc1 (stereo unspecified) | 18.1%
38 | COc1ccc(CNC(=O)CCCN2C(=O)c3ccccc3C2=O)cc1 | 1.01%
39 | COCCNc1cc(C)c(C#N)c2nc3ccccc3n12 | -4.32%
40 | Cc1ccc(Cn2ccc(NC(=O)c3noc4c3CCc3ccccc3-4)n2)cc1 | 8.24%
41 | Cc1cccc(NC(=O)c2c(-c3ccccc3)noc2C)n1 | 3.16%
42 | O=C(CCCCCN1C(=O)c2ccccc2C1=O)NCc1ccco1 | 19.7%
43 | O=C(Nc1ccc2c(c1)OCCO2)c1c(F)c(F)c(F)c(F)c1F | 10.6%
44 | O=c1[nH]c2ccc(NC(=S)NCc3ccccc3)cc2[nH]1 | -4.38%
45 | O=C(Nn1c(Cc2cccs2)nc2ccccc2c1=O)c1ccc(F)c(F)c1 | 8.58%
46 | CCCc1nnc(NC(=O)NCCN2C(=O)C3C4C=CC(C4)C3C2=O)s1 (stereo unspecified) | 0.7%
47 | N#Cc1c(NC(=O)C2CCCO2)sc2c1CCCCCC2 (stereo unspecified) | 3.88%
48 | O=C(CSc1ncc(C(F)(F)F)cc1Cl)NCC1CCCO1 (stereo unspecified) | 0.4%

Row | Structure (SMILES) | inhibition
49 | CCC(c1nnnn1Cc1ccco1)N1CCC(C(N)=O)CC1 (stereo unspecified) | 10.1%
50 | Cc1ccc(N2C(=O)c3ccccc3C2=O)cc1Cl | -2.81%
51 | CCn1c2ccccc2c2nnc(SCC(=O)Nc3c(C)n(C)n(-c4ccccc4)c3=O)nc21 | 0.94%
52 | O=C(NN1C(=O)/C(=C/c2cccs2)SC1=S)c1ccncc1 | 20.6%
53 | O=C(O)CCCC(=O)NNc1ncnc2ccccc12 | 13.7%
54 | COc1ccc(OC)c(C2=NOC(C(=O)NCc3ccccn3)C2)c1 (stereo unspecified) | -2.41%
55 | CN(C)S(=O)(=O)c1ccc(N2CCOCC2)nc1 | 8.35%
56 | O=C(C(=O)N1CCCc2ccccc21)c1cn(CC(=O)N2CCOCC2)c2ccccc12 | 1.02%
57 | O=C(O)CCC(=O)N1N=C(c2ccccc2)CC1c1ccc2nccnc2c1 (stereo unspecified) | 12%
58 | NS(=O)(=O)c1ccc(CCNC(=O)c2ccc(Cn3c(=O)[nH]c4ccccc4c3=O)cc2)cc1 | 4.04%
59 | CCOc1cc(C)c(C(C)C)cc1S(=O)(=O)n1ccc(C)n1 | -2.68%
60 | C=CCNc1cc(C(F)(F)F)nc(-c2ccccn2)n1 | -2.8%
61 | Cc1ccccc1N=CC1=C(O)c2ccccc2C1=O | 4.59%
62 | C=CCn1c(SCC(=O)/C(C#N)=C(\C)N)nc2sc(CC)cc2c1=O | 5.1%
63 | CCOc1ccc(C(=O)NC(=S)Nc2cccnc2)cc1[N+](=O)[O-] | 6.68%
64 | Cc1cn(-c2ccccc2)c(C)c1/C=N\Nc1nc(N2CCOCC2)nc(N2CCOCC2)n1 | 4.34%
65 | COC(=O)c1ccccc1NC(=O)CNC(=O)c1ccco1 | 7.08%
66 | C=CCc1cccc2cc(C(=O)NNC(=O)c3ccncc3)c(=O)oc12 | 20.9%
67 | Cc1nnc2ccc(N3CCOCC3)nn12 | 0.92%
68 | COc1ccccc1/C=N/NC(=O)c1sc(C)nc1C | 5.02%
69 | O=C(O)C1CCN(C(=O)CSc2nc3ccccc3s2)CC1 | -1.91%
70 | NC(=O)Cn1c(=O)n(CCc2ccccc2)c(=O)c2c3c(sc21)CCCC3 | -0.91%
71 | Cc1cccc2c1Sc1ccccc1CC2=O | 7.62%
72 | Cc1cc(C)c(C#N)c(SCC(=O)c2cccs2)n1 | 2.39%

Row | Structure (SMILES) | inhibition
73 | COc1cccc(C2c3[nH]c4ccccc4c3CCN2Cc2cccn2-c2ncccn2)c1 (stereo unspecified) | 1.34%
74 | Cc1cc(C)n(-c2cc(-n3nc(C)cc3C)ncn2)n1 | 7.79%
75 | CC12CNCC(C)(CN(C3(O)C(=O)Nc4ccc(Br)cc43)C1)C2=O (stereo unspecified) | -7.16%
76 | Cc1cc(CN(C)C(=O)CC2C(=O)NCCN2Cc2c(F)cccc2Cl)n[nH]1 (stereo unspecified) | -2.19%
77 | CC(C)NC(=O)c1sc2nc(-c3cccs3)cc(-c3cccs3)c2c1N | 24.2% (active)
78 | CCCC(=O)c1cn(CC(=O)OC)c2ccccc12 | 1.35%
79 | COc1ccc(-c2nnc(SCC(=O)Nc3ccccc3)n2C)cc1 | 0.31%
80 | CCOP(=O)(O)c1cccc(OCCOCCOc2cccc(P(=O)(O)OCC)c2)c1 | -1.13%
81 | O=C(CCn1nnc2ccccc2c1=O)N[C@@H](Cc1c[nH]c2ccccc12)C(=O)O | 9%
82 | Cc1cccc(CN2CCN(CCCc3ccccc3)CC2)c1 | -1.11%
83 | COc1ccccc1N1CCN(c2nc3ccccc3nc2C(C#N)C(=O)OC(C)C)CC1 (stereo unspecified) | 1.03%
84 | O=S(=O)(NCc1ccccn1)c1cccc2nsnc12 | 3.36%
85 | CC1CCC(C(C)C)C(OC(=O)COC(=O)c2cc(O)ccc2N)C1 (stereo unspecified) | 6%
86 | NS(=O)(=O)c1ccc(CCn2c(=S)[nH]c3ccc(F)cc3c2=O)cc1 | -3.16%
87 | COCCN(C(=O)CSc1nnc(Nc2ccccc2F)s1)c1c(N)n(Cc2ccccc2)c(=O)[nH]c1=O | 3.95%
88 | COCCCNc1nc2ccccc2[nH]c1=O | 7.88%
89 | Cn1c(CSc2nc3ccccc3n2C)nc2ccccc21 | -4.15%
90 | CCOC(=O)c1csc(NC(=O)c2ccc(OC)c(OC)c2)n1 | 1.77%
91 | Cn1c(=O)n(CCc2ccccc2)c(=O)c2c1ncn2Cc1ccccc1 | 2.43%
92 | COC(=O)c1cccc(Nc2nc(-c3cccnc3)nc3ccccc23)c1 | 0.67%
93 | COc1ccc(/C=C/C(=O)c2ccccc2)c(OC)c1 | 10.2%
94 | O=c1oc2ccccc2nc1/C=C(O)/C=C\c1ccccc1 | 5.28%
95 | COc1cc(OC)c(NS(=O)(=O)c2cc(C(=O)OC(C)C(=O)NC3CC3)c(Cl)cc2Cl)cc1Cl (stereo unspecified) | 10%
96 | CCC(=O)Nc1ccc(S(=O)(=O)Nc2cc(C)on2)cc1 | -4.75%
